# Source: PubChem BioAssay (Tox21)
# Inconclusive results are not listed. Where a call stands in place of a potency, no number is given. A structure can be active in one record and inactive in another. Calls of active or inactive are those of the source. Calls follow the shape of the full dose curve.
# Test: qHTS assay to identify small molecule agonists of the hypoxia (HIF-1) signaling pathway - cell viability counter screen (AID 1224844); also: nearly all actives have a fitted effect of over 50% in size
# Conditions: HRE-bla ME-180 viability, CellTiter-Glo luminescence, 17 h; series mostly up to 76.8 µM
# Description: National Center for Advancing Translational Sciences [NCATS]
# NIH Chemical Genomics Center [NCGC]
# U.S. Environmental Protection Agency [EPA]
# National Institutes of Environmental Health Sciences [NIEHS]
# National Toxicology Program [NTP]
# U.S. Food and Drug Administration [FDA]
# Hypoxia-inducible factor-1 (HIF-1) is the major hypoxia-regulated transcription factor that controls cellular responses to low oxygen concentration. HIF-1 is composed of two subunits: hypoxia responsive HIF-1-alpha and constitutively expressed HIF-1-beta, which is also known as aryl hydrocarbon receptor nuclear translocator. During hypoxic conditions, HIF-1-alpha heterodimerizes with HIF-1-beta and translocates into the nucleus where the HIF-1 complex binds to the hypoxia-response element (HRE) and activates expression of target genes such as VEGF (vascular endothelial growth factor). The HIF-1 pathway is essential to normal growth and development, and is involved in the pathophysiology of cancer, inflammation, and ischemia.
# Using a beta-lactamase reporter-gene under control of the hypoxia response element, a cell-based assay [CellSensor(TM) HRE-bla ME-180 from Life Technologies, Carlsbad, CA] was used to measure hypoxia-induced signaling. Tox21 10K library compounds were measured for their ability to induce the reporter gene activity. The cytotoxicity of the Tox21 compound library against HRE-bla ME-180 cell line was tested in parallel by measuring cell viability using CellTiter-Glo assay (Promega, Madison, WI) in the same assay wells.
# Tox21 Assay Protocol Summary:
# HRE-bla ME-180 cells were dispensed at 2,000 cells per well in 6 uL of assay medium containing 0.5% dialyzed FBS into black wall/clear-bottom 1536-well plates using a Multidrop Combi (Thermo Scientific, Waltham, MA) dispenser. After the assay plates were incubated at 37C and 5% CO2 for 5 hrs, 23 nL of compounds dissolved in DMSO, positive controls or DMSO only was transferred to each well of the assay plate using a Pintool station (Kalypsys, San Diego, CA). The assay plates were incubated at 37C and 5% CO2 for 17 hrs. One uL of LiveBLAzerTM B/G FRET substrate (CCF4-AM) (Life Technologies) was added to each well using a Flying Reagent Dispenser (FRD, Aurora Discovery, San Diego, CA). After 2 hr incubation at room temperature, fluorescence intensity (405 nm excitation, 460 nm and 530 nm emissions) was measured using an Envision plate reader (PerkinElmer, Shelton, CT). For cytotoxicity, 4 ul/well of CellTiter-Glo reagent was added into the assay plates using an FRD. After 30 min incubation at room temperature, the luminescence intensity was measured using a ViewLux plate reader (PerkinElmer).
# Potency is read from the fitted curve at half-maximal effect.
SMILES,Potency,"activity change, negative = cytotoxicity"
CCOC(=O)CC(SP(=S)(OC)OC)C(=O)OCC (stereo not given),49 µM (active) and inactive,
CCC1(c2ccccc2)CCC(=O)NC1=O (stereo not given),inactive,
O=C(O)CBr,inactive,
C=CCC1(C(C)CC)C(=O)NC(=O)NC1=O (stereo not given),inactive,
CC(C)[N+](C)(CCC(C(N)=O)(c1ccccc1)c1ccccc1)C(C)C,inactive,
C=C(Cl)CSC(=S)N(CC)CC,inactive,
CC(C)(O)C(Cl)(Cl)Cl,inactive,
C[N+]1(C)CCCCC1,inactive,
CCCCCCC(=O)CCCCCC/C=C/C[C@@H](O)[C@H](O)[C@@](N)(CO)C(=O)O,,0.46% [at 15.8 µM] (inactive)
CCCC[N+](=O)[O-],inactive,
C=C1CC[C@@]2(O)[C@H]3Cc4ccc(O)c5c4[C@@]2(CCN3CC2CC2)[C@H]1O5,inactive,
CCN1CCCC1CNC(=O)C(O)(c1ccccc1)c1ccccc1 (stereo not given),inactive,
CNC(=O)Oc1ccccc1C(C)C,inactive,
O=C(Cl)c1ccccc1,inactive,
CCCOC(=O)c1cncn1C(C)c1ccccc1 (stereo not given),inactive,
CCC(C)(C#N)N=NC(C)(C#N)CC (stereo not given),inactive,
COc1ccccc1OC,inactive,
CC(C)(C)C(=O)C(Cl)Cl,inactive,
O=P(O)(O)CN(CP(=O)(O)O)CP(=O)(O)O,inactive,
CCCCCCCC(=O)Cl,inactive,

SMILES,Potency,"activity change, negative = cytotoxicity"
BrCC1CO1 (stereo not given),inactive,
CCCCCCCCSC(=O)Oc1cc(Cl)nnc1-c1ccccc1,inactive,
CNC(=O)O/N=C(/CSC)C(C)(C)C,inactive,
COC[C@@H](NC(C)=O)C(=O)NCc1ccccc1,inactive,
C[C@H](N)C(=O)c1ccccc1,inactive,
CCOc1cc(OP(=S)(OC)OC)nc(CC)n1,inactive,
CC[C@H](N)c1ccccc1,inactive,
CCOC(=O)Nc1cccc(OC(=O)Nc2ccccc2)c1,inactive,
COc1ccc2c(C(=O)c3ccc(Cl)cc3)c(C)n(CC(=O)O)c2c1,inactive,
COc1cc(CCN)cc(OC)c1OC,inactive,
Cc1ccc2c(c1)C1CN(C)CCC1N2 (stereo not given),,-1.4% [at 15.8 µM] (inactive)
C1CN2CCC1CC2,inactive,
O=C(O)C(Cl)Br (stereo not given),inactive,
ClC1=C(Cl)C2(Cl)C(CBr)CC1(Cl)C2(Cl)Cl (stereo not given),inactive,
Cc1cc(OC(=O)N(C)C)nn1C(=O)N(C)C,inactive,
C=C(C)[C@H]1CN[C@H](C(=O)O)[C@H]1CC(=O)O,inactive,
O=S1(=O)OCCO1,inactive,
ClC(Cl)(Cl)Cl,inactive,
C(COCC1CO1)OCC1CO1 (stereo not given),inactive,
CCN(CCO)CCn1c(Cc2ccccc2)nc2c1c(=O)n(C)c(=O)n2C,inactive,
